This is an account of results in PubChem BioAssay.

Experiment [1] in a line: anti-His antibody binders, primary screen, artefact control for SMM control protein annotation, biochemical, small-molecule microarray, 635 nm fluorescence (AID 1128).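 Further: score merges feature fluorescence with signal-to-noise for each printed compound spot.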 As to conditions: anti-His Alexa647 antibody binding, higher = more signal.
The test system of experiment [2] is Human papillomavirus type 1a E7 protein (residues 1-88). Briefly: HPV1a E7 small-molecule binders, primary screen, biochemical, small-molecule microarray, residues 1-88, 635 nm (AID 1129). As to conditions: small-molecule microarray binding, fluorescence 635 nm; higher = more signal.
For experiment [3], the target named is Focal adhesion kinase 1 (Homo sapiens) (UniProt Q05397). Put plainly: small-molecule microarray binders of FAK, primary screen, biochemical, 635/667 nm fluorescence, BSA, DTT (AID 1130).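 Further: composite of spot emission at 667 nm and signal to noise over triplicate slides.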 As to conditions: PTK2 binding, 635 nm fluorescence, higher = more signal.
Sequence of Focal adhesion kinase 1 (Homo sapiens) (Q05397 whole entry, looked up): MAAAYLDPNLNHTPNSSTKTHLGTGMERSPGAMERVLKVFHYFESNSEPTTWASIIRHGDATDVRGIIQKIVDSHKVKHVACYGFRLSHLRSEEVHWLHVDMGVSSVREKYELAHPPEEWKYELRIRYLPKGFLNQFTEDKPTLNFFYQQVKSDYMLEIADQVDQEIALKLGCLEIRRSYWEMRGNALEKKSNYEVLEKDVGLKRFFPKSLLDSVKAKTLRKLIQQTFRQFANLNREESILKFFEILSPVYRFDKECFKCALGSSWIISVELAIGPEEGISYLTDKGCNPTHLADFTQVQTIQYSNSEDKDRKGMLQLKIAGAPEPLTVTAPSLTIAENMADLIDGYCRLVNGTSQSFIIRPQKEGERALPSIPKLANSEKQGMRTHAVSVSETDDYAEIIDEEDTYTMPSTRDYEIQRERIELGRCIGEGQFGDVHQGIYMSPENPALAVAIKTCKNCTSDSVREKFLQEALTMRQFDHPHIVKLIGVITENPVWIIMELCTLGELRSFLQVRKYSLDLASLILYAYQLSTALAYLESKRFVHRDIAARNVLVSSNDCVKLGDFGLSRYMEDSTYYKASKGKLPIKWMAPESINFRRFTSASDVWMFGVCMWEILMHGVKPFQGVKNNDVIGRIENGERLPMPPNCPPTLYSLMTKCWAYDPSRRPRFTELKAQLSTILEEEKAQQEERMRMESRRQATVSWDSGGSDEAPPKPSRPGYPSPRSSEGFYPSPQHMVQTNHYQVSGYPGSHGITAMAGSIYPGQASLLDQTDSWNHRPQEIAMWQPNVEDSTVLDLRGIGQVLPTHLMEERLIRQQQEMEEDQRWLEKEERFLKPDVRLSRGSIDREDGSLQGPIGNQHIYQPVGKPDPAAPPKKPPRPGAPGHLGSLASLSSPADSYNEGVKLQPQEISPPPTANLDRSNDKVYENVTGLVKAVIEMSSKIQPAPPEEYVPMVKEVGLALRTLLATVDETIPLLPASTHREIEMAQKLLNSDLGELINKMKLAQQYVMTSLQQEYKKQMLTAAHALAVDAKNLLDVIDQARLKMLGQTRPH
Experiment [4] has as its system Fibrinogen (Alexa647-labelled). Briefly: fibrinogen binders on compound microarrays, profiling panel, artefact control for SMM control-protein annotation, biochemical, small-molecule microarray, 635/667 nm fluorescence (AID 1131).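 Further: z-score merges 667 nm fluorescence with per-spot signal-to-noise over triplicate slides.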 As to conditions: fibrinogen-A647 binding fluorescence, higher = more signal.
Experiment [5] deals with Follistatin (Homo sapiens) (UniProt P19883). Put plainly: follistatin binders on small-molecule microarrays, primary screen, biochemical, small-molecule microarray, 635/667 nm fluorescence (AID 1132). The conditions noted are these: FST binding, 635 nm fluorescence, higher = more signal.
Sequence of Follistatin (Homo sapiens) (P19883 whole entry, looked up): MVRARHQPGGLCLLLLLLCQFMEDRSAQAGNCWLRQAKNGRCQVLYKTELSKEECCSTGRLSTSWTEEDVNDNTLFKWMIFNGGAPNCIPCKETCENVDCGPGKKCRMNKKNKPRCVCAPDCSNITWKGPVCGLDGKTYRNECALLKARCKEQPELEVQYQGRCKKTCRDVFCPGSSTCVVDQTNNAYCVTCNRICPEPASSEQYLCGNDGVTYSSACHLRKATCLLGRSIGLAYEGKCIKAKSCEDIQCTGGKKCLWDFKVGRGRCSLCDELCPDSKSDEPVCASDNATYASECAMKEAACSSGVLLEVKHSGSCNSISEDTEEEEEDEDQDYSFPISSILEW
The target in experiment [6] is Fibroblast growth factor 2 (Homo sapiens) (UniProt P09038). Briefly: FGF2 binders on small-molecule microarrays, primary screen, biochemical, small-molecule microarray, 635/667 nm fluorescence (AID 1133). The conditions noted are these: small-molecule microarray binding, FGF2, fluorescence 635/667; higher = more signal.
Sequence of Fibroblast growth factor 2 (Homo sapiens) (P09038 whole entry, looked up): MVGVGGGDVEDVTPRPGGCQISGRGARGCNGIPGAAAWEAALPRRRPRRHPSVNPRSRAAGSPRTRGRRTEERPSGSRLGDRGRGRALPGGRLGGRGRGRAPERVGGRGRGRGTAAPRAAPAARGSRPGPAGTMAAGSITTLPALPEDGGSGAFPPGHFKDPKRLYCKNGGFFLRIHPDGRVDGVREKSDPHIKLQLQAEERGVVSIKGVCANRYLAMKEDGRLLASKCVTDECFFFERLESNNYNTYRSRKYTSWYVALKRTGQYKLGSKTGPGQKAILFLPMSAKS
Experiment [7] in a line: mitochondrial membrane potential change in A549 cells, profiling panel, cell-based, JC-1 fluorescence, basal, 24 h, 100 nL (AID 1138).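 Further: A549 lung adenocarcinoma cells under basal conditions with no added stimulus; test concentration not given here.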 As to conditions: higher = more signal.
For a further experiment, the system named is Lefty1. Briefly: Lefty1 binders on small-molecule microarrays, primary screen, biochemical, small-molecule microarray, 635/667 nm fluorescence (AID 1139). As to conditions: small-molecule microarray binding, fluorescence 635/667; higher = more signal.
Experiment [8] has as its system wheat germ agglutinin (Triticum aestivum), Alexa647-labelled. Briefly: wheat germ agglutinin binders on compound microarrays, profiling panel, artefact control for SMM control-protein annotation, biochemical, small-molecule microarray, 635/667 nm fluorescence (AID 1140).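 Further: score merges 667 nm feature emission with signal to noise over triplicate slides.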 As to conditions: WGA-A647 binding, 635 nm fluorescence, higher = more signal.
Experiment [9] has as its target Luciferin 4-monooxygenase (Photinus pyralis) (UniProt P08659). Briefly: firefly luciferase enzyme inhibitors, primary screen, biochemical, luminescence, purified enzyme, 2006 set (AID 1141).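 Further: cell-free assay with purified firefly luciferase at 100 ng per well in PBS; test concentration not given here.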 As to conditions: SteadyGlo luminescence, 30 min, higher = more signal, called active from +8 up or from −8 down.
For experiment [10], the system named is Wnt5a (protein binding on small-molecule microarray). Briefly: Wnt5a binders on small-molecule microarray, primary screen, biophysical, 635/667 nm fluorescence (AID 1142).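 Further: fluorescence read at 667 nm with signal to noise per printed feature.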 The conditions noted are these: 635 nm fluorescence, higher = more signal.
The nature of experiment [11]: cell viability in Huh7 cells, primary screen, cytotoxicity control for HCV replication inhibitor project, CellTiter-Glo luminescence, basal, 48 h (AID 1143).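 Further: Huh7 hepatoma cells carrying a hepatitis C replication reporter with no stimulus; test concentration not given here.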 The conditions noted are these: Huh7 HCV replicon, higher = more signal, called active from +8 up or from −8 down.
Experiment [12] can be described thus: P. aeruginosa biofilm formation inhibitors, primary screen, PAO1 strain, BacTiter-Glo luminescence, LB-PBS (AID 1144). As to conditions: 12 h, higher = more signal.
A short description of experiment [13]: CREB reporter modulators without forskolin, primary screen, cell-based, PC12, CRE-LacZ reporter, unstimulated (AID 1145). The conditions noted are these: no forskolin, luminescence, 4.5 h, higher = more signal, called active from +8 up or from −8 down.
A short description of experiment [14]: CREB reporter modulators under forskolin, primary screen, cell-based, PC12, CRE-LacZ reporter, forskolin-stimulated (AID 1146).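 Further: PC12 cells with 6xCRE LacZ reporter stimulated by forskolin 10 µM; beta-galactosidase reporter signal reflecting CREB driven transcription.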 As to conditions: luminescence, 4.5 h, higher = more signal, called active from +8 up or from −8 down.
Experiment [15] has as its target Streptavidin (Streptomyces avidinii) (UniProt P22629). Briefly: streptavidin binders on small-molecule microarray, primary screen, artefact control for SMM compound annotation, biophysical, 635/667 nm fluorescence (AID 1147).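 Further: signal reflects streptavidin binding to arrayed compounds as a control protein.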 As to conditions: streptavidin binding, higher = more signal.
A short description of experiment [16]: small-molecule binders of probe aInhba, primary screen, biochemical, small-molecule microarray, 635/667 nm fluorescence (AID 1148).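 Further: score merges 667nm spot fluorescence with signal-to-noise for antibody binding to printed compounds.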 The conditions noted are these: higher = more signal.
The target of experiment [17] is Torsin-1A (Homo sapiens) (UniProt O14656). Briefly: torsin A binders from cell lysate, primary screen, small-molecule microarray, wild-type, 635/667 nm (AID 1149). The conditions noted are these: COS7 hTOR1A-WT lysate, 635 nm fluorescence, higher = more signal.
Sequence of Torsin-1A (Homo sapiens) (O14656 whole entry, looked up): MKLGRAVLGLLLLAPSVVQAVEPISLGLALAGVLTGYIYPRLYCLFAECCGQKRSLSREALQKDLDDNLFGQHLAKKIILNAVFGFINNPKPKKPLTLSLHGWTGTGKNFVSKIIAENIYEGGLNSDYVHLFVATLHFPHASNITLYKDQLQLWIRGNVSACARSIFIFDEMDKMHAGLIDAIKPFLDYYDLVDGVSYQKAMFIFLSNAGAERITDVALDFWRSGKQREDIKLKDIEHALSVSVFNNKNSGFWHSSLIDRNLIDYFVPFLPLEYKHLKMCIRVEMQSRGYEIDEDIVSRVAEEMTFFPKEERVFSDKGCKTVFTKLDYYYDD
Experiment [18] shares this target. Briefly: small-molecule binders of mutant TOR1A in lysate, primary screen, cell lysate, small-molecule microarray, COS7 lysate, 635/667 nm fluorescence (AID 1150).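 Further: score pools 667 nm emission and signal to noise measuring lysate protein binding.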 As to conditions: COS7 hTOR1A mutant lysate, 635 nm fluorescence, higher = more signal.
For experiment [19], the system named is Sonic hedgehog protein (Shh). Briefly: small-molecule binders of Shh protein, primary screen, biochemical, small-molecule microarray, 635/667 nm fluorescence (AID 1151).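 Further: Shh protein binding to compounds spotted on small-molecule microarray slides; score combines spot fluorescence intensity with signal-to-noise across triplicate slides.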 As to conditions: small-molecule microarray binding, 635 nm fluorescence; higher = more signal.

The structures appear in SMILES notation. Calls of active or inactive are those of the source. Unless noted, how the calls were made is not given here.

Sequence of Streptavidin (Streptomyces avidinii) (P22629 whole entry, looked up): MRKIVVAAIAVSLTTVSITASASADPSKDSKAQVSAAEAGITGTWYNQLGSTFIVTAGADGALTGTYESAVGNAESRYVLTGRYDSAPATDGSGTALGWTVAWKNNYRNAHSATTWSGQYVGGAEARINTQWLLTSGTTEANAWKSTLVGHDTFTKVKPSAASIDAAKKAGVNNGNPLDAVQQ
Sequence of Luciferin 4-monooxygenase (Photinus pyralis) (P08659 whole entry, looked up): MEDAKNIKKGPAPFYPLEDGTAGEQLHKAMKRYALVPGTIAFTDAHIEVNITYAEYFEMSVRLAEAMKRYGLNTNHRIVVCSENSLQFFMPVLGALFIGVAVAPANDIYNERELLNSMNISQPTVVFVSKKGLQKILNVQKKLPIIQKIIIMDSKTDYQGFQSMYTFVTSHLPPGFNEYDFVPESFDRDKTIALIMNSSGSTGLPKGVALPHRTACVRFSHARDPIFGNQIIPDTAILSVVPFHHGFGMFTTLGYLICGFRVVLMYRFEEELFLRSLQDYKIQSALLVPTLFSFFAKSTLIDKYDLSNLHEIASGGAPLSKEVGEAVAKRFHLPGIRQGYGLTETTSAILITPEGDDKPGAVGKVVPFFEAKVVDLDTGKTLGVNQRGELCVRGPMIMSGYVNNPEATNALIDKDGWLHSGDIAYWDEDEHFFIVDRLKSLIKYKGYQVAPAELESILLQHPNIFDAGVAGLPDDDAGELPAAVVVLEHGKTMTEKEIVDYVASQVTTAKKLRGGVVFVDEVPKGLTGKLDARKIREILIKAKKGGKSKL

For the molecule `[N-]=[N+]=NCc1ccccc1[C@@H]1OC(c2ccc(OCCCO)cc2)=N[C@]1(CCS(=O)(=O)c1ccccc1)C(=O)NCCN1CCOCC1`, the composite z-score is 1.68 in experiment [1]; 1.29 in [2]; 0.261 in [3]; 1.03 in experiment [4]; 1.43 in experiment [5]; 0.913 in experiment [6]. In addition, the composite z-score came out at 0.684 with Lefty1; 1.31 in [8]; 0.808 in experiment [10]; 0.81 in experiment [15]; 0.285 in experiment [16]; 2.1 with Torsin-1A (Homo sapiens) [17]. Further, the composite z-score with Torsin-1A (Homo sapiens) [18] turned out to be 1.9; in experiment [19] it was 0.615. The z-score was 0.721 in [7]; -2.52 (inactive) in [9]; -0.31 (inactive) in [11]; -0.174 (inactive) in [12]; 1.24 (inactive) in [13]; -1.16 (inactive) in experiment [14].
For the molecule `CN1C(=O)[C@]2(Cc3ccccc3)N=C(c3ccc(OCCCO)cc3)O[C@@H]2c2ccccc21`, the composite z-score in [1] was 0.0581; in experiment [2], 1.2; in [3], 1.07; in experiment [4] it was 0.775; in experiment [5] it was 1.3; in experiment [6] it was 1.8. In addition, the composite z-score in the experiment on Lefty1 was 0.201; in [8], 0.831; in [10], 0.928; in experiment [15], 0.0004; in experiment [16] it was 0.112; in the experiment with Torsin-1A (Homo sapiens) [17] it was 0.428. Besides, the composite z-score with Torsin-1A (Homo sapiens) [18] was determined as 0.628; in experiment [19], 1.15. Besides, the z-score in experiment [7] was -0.00476; in [9], -4.06 (inactive); in experiment [11], -4.61 (inactive); in [12], -1 (inactive); in experiment [13], 0.456 (inactive); in experiment [14], -1.12 (inactive).
`COc1ccc(C(O)C2C=CC3C(=O)NC(=O)C3N2Nc2ccccn2)cc1` (stereo not given): the composite z-score in [1] is 0.246; in experiment [2], 0.178; in experiment [3], -0.235; in [4], 0.055; in [5], 0.198; in experiment [6], 0.338. Further, the composite z-score in the experiment on Lefty1 was 0.513; in experiment [8], 0.899; in experiment [10], 0.273; in [15], -0.0335; in experiment [16] it was 0.0659; in the experiment with Torsin-1A (Homo sapiens) [17] it was 0.21. Further, the results for the composite z-score (with Torsin-1A (Homo sapiens) [18]; in experiment [19]) were 0.353 and 0.3, respectively. Also, the z-score in experiment [7] is -0.0269; in [9], -1.99 (inactive); in experiment [11] it was 1.06 (inactive); in [12], -0.727 (inactive); in [13], -0.329 (inactive); in experiment [14], -0.239 (inactive).
Consider `C[C@@H]1ON(c2cccc(C(=O)OC(C)(C)C)c2)[C@H](c2ccc(Br)cc2)[C@H]1C(=O)N1C(=O)OC[C@H]1Cc1ccccc1`, for which the composite z-score in [1] stood at 0.556; in experiment [2] it was 0.77; in experiment [3] it was 0.306; in experiment [4], 0.937; in experiment [5], 1.21; in [6] it was 0.735. Also, the composite z-score in the experiment on Lefty1 was determined as 0.766; in [8], 0.106; in [10], 0.458; in experiment [15], 0.852; in experiment [16] it was 0.134; in the experiment with Torsin-1A (Homo sapiens) [17], 0.18. For the same molecule, the values for the composite z-score (with Torsin-1A (Homo sapiens) [18]; in experiment [19]) were 0.389 and 0.937, respectively. The z-score in [7] is 1.63; in experiment [9], -0.68 (inactive); in experiment [11] it was -0.242 (inactive); in [12], 0.938 (inactive); in experiment [13], 1.49 (inactive); in experiment [14], -0.278 (inactive).
Consider `O=C1c2ccccc2[C@](Cc2ccccc2I)(C(=O)NC2CC2)[C@H](c2ccc(CO)cc2)N1C1CCCCC1`, for which the composite z-score amounted to 2.63 in experiment [1]; 1.24 in [2]; 0.548 in experiment [3]; 0.806 in experiment [4]; 1.27 in [5]; 1.09 in experiment [6]. Further, the composite z-score in the experiment with Lefty1 stood at 0.593; in experiment [8], 0.993; in [10], 0.557; in [15], 1.05; in [16] it was 0.306; in the experiment with Torsin-1A (Homo sapiens) [17], 0.414. In addition, the results for the composite z-score (with Torsin-1A (Homo sapiens) [18]; in experiment [19]) were 0.68 and 1.06, respectively. The z-score in experiment [7] was 2.01; in [9], -0.912 (inactive); in experiment [11], -3.43 (inactive); in experiment [12], 0.214 (inactive); in experiment [13], 0.531 (inactive); in experiment [14] it was 0.424 (inactive).
